Inconclusive results are not listed. Active and inactive are the calls of the source. Calls come from the whole dose curve; as a rule, active = well fitted curve in the direction sought with a large enough effect in the repeat runs; inconclusive = weak or mixed curves; inactive = no such curve, though single readings can be large; an effect the other way counts as inactive or inconclusive.
What was measured:
[1] = qHTS RealTime-Glo MT Cell Viability Assay in HEK293 cells - 40 hour (AID 1224874); settings: RealTime-Glo luminescence; max response: hits give low values; note: nearly all actives have a fitted effect of over 50% in size; note: potency is the fitted concentration of half-maximal effect
Procedure, shortened: (§1)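 Viable HEK293 cells reduce a cell-permeant prosubstrate; the product diffuses out and is consumed by NanoLuc in the medium to give light. Compounds went in after a 5 h incubation and plates were read over the treatment course.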

[2] = A CellTox Green Cytotoxicity Assay to monitor cytotoxicity in HEK293 cells - 24 hour (AID 1224875); note: nearly all actives have a fitted effect of over 45% in size; note: potency is the fitted concentration of half-maximal effect; for activity change: series mostly up to about 77 µM
Procedure, shortened: (§2)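 Fluorescence intensity, read at 0, 8, 16, 24, 32 and 40 h of compound treatment, reflected dye binding to DNA of dead HEK293 cells; compounds (23 nL, DMSO) were added 5 h after plating cells with reagent.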

[3] = A CellTox Green Cytotoxicity Assay to monitor cytotoxicity in HepG2 cells - 16 hour (AID 1224876); note: nearly all actives have a fitted effect of over 45% in size; note: potency is the fitted concentration of half-maximal effect
Procedure, shortened: (§3)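 Using 1536-well format, dye-containing HepG2 suspension was seeded, allowed 5 h at 37 C/5% CO2, dosed by pintool with compounds, positive and negative controls, and imaged for fluorescence across 40 h.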

[4] = qHTS RealTime-Glo MT Cell Viability Assay in HepG2 cells - 32 hour (AID 1224877); note: nearly all actives have a fitted effect of over 55% in size; note: potency is the fitted concentration of half-maximal effect
Procedure, shortened: (§4)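 HepG2 cells were seeded at 600 cells/well together with NanoLuc luciferase and a cell-permeant prosubstrate, preincubated 5 h at 37 C/5% CO2, then pin-dosed with compounds in DMSO. Nonlytic luminescence from viable cells was read at each time point.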

[5] = A CellTox Green Cytotoxicity Assay to monitor cytotoxicity in HepG2 cells - 24 hour (AID 1224878); note: nearly all actives have a fitted effect of over 45% in size; note: potency is the fitted concentration of half-maximal effect
Procedure, shortened: as §3

[6] = A CellTox Green Cytotoxicity Assay to monitor cytotoxicity in HepG2 cells - 40 hour (AID 1224879); note: nearly all actives have a fitted effect of over 40% in size; note: potency is the fitted concentration of half-maximal effect
Procedure, shortened: as §3

[7] = qHTS RealTime-Glo MT Cell Viability Assay in HEK293 cells - 0 hour (AID 1224880); note: top concentration of the series differs between compounds; nearly all actives have a fitted effect of over 45% in size
Procedure, shortened: as §1

[8] = A CellTox Green Cytotoxicity Assay to monitor cytotoxicity in HEK293 cells - 32 hour (AID 1224881); note: nearly all actives have a fitted effect of over 40% in size; note: potency is the fitted concentration of half-maximal effect
Procedure, shortened: as §2

[9] = A CellTox Green Cytotoxicity Assay to monitor cytotoxicity in HepG2 cells - 0 hour (AID 1224882); note: nearly all actives have a fitted effect of over 35% in size
Procedure, shortened: as §3

[10] = A CellTox Green Cytotoxicity Assay to monitor cytotoxicity in HepG2 cells - 32 hour (AID 1224883); note: nearly all actives have a fitted effect of over 50% in size; note: potency is the fitted concentration of half-maximal effect
Procedure, shortened: as §3

[11] = A CellTox Green Cytotoxicity Assay to monitor cytotoxicity in HEK293 cells - 8 hour (AID 1224884); note: nearly all actives have a fitted effect of over 35% in size; note: potency is the fitted concentration of half-maximal effect
Procedure, shortened: as §2

[12] = qHTS RealTime-Glo MT Cell Viability Assay in HepG2 cells - 16 hour (AID 1224885); note: nearly all actives have a fitted effect of over 50% in size; note: potency is the fitted concentration of half-maximal effect
Procedure, shortened: as §4

[13] = qHTS RealTime-Glo MT Cell Viability Assay in HEK293 cells - 24 hour (AID 1224886); note: nearly all actives have a fitted effect of over 50% in size; note: potency is the fitted concentration of half-maximal effect; for activity change, negative = cytotoxicity: top concentration of the series differs between compounds
Procedure, shortened: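 HEK293 cells were seeded at 600 cells/well together with NanoLuc luciferase and cell-permeant prosubstrate, preincubated 5 h at 37 C/5% CO2, then given compound in DMSO by pintool. Luminescence from viable-cell prosubstrate reduction was read repeatedly over 40 h.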

[14] = qHTS RealTime-Glo MT Cell Viability Assay in HEK293 cells - 8 hour (AID 1224887); note: nearly all actives have a fitted effect of over 50% in size; note: potency is the fitted concentration of half-maximal effect; for activity change, negative = cytotoxicity: top concentration of the series differs between compounds
Procedure, shortened: as §1

[15] = A CellTox Green Cytotoxicity Assay to monitor cytotoxicity in HEK293 cells - 16 hour (AID 1224888); note: nearly all actives have a fitted effect of over 35% in size; note: potency is the fitted concentration of half-maximal effect
Procedure, shortened: as §2

[16] = qHTS RealTime-Glo MT Cell Viability Assay in HepG2 cells - 0 hour (AID 1224889); note: nearly all actives have a fitted effect of over 50% in size
Procedure, shortened: as §4

[17] = qHTS assay to identify small molecule antagonists of the estrogen receptor alpha (ER-alpha) signaling pathway using the BG1 cell line in the presence of 0.1 nM 17-beta-estradiol - cell viability counter screen (AID 1259241); note: nearly all actives have a fitted effect of over 40% in size
Procedure, shortened: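 VM7Luc4E2 cells (endogenous full-length ER-alpha, 4xERE-luciferase), cultured 5 days in charcoal-stripped serum, exposed to compounds with 0.1 nM 17beta-estradiol (final) for 22 hr at 37C. Viability read in same wells as live-cell protease fluorescence after 30 min.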

[18] = qHTS assay to identify small molecule antagonists of the androgen receptor (AR) signaling pathway using the MDA cell line in the presence of 0.5 nM R1881 - cell viability counter screen (AID 1259242); note: nearly all actives have a fitted effect of over 45% in size; note: potency is the fitted concentration of half-maximal effect
Procedure, shortened: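 Viability of MDA-kb2 cells was multiplexed with the luciferase AR readout; after 16 hr with compounds and R1881 at 0.5 nM final, CellTiter-Fluor fluorescence was recorded.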

[19] = target: Androgen receptor (Homo sapiens) (UniProt P10275); assay: qHTS assay to identify small molecule antagonists of the androgen receptor (AR) signaling pathway using the MDA cell line in the presence of 0.5 nM R1881 (AID 1259243); note: nearly all actives have a fitted effect of over 50% in size; note: potency is the fitted concentration of half-maximal effect
Procedure, shortened: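 Reporter cells cultured without CO2 receive test chemicals, then 0.5 nM R1881 final; after 16 hr at 37C, ONE-Glo is added and light output recorded.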

[20] = A CellTox Green Cytotoxicity Assay to monitor cytotoxicity in HepG2 cells - 8 hour (AID 1224890); note: nearly all actives have a fitted effect of over 45% in size
Procedure, shortened: as §3
% is set by controls: 0 for no effect and ±100 for the full control effect.

Chain of Androgen receptor (Homo sapiens) (P10275 whole entry, looked up): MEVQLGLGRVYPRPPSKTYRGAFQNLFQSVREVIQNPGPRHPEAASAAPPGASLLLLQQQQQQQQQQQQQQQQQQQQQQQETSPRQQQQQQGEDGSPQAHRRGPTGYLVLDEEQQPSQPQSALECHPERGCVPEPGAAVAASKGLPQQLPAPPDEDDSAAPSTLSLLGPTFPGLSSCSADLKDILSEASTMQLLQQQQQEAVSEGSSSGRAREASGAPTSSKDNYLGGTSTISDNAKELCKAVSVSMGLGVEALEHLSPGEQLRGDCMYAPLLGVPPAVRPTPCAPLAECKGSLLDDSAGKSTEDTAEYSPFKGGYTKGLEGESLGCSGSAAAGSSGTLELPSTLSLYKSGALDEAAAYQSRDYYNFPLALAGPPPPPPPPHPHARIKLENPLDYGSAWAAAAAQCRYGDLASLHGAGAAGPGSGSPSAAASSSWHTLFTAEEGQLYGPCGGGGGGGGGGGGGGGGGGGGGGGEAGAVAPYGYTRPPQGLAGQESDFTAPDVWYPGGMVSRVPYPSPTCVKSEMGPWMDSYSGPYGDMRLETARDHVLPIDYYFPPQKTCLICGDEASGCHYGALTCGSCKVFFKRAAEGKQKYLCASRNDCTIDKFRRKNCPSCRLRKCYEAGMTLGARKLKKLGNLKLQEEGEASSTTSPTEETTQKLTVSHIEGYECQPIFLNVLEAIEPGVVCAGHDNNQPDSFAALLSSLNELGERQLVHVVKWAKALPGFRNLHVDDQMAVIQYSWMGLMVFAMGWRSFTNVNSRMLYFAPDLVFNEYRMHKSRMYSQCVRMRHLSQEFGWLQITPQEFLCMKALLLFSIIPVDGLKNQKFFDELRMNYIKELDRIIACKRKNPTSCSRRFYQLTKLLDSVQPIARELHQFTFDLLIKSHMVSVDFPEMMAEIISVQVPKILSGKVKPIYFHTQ

c1ccc(-c2ccccc2-c2ccccc2)cc1
inactive: max response [1] -10.2% | Potency [2] | Potency [3] | Potency [4] | Potency [5] | Potency [6] | Potency [7] | Potency [8] | Potency [9] | Potency [10] | Potency [11] | Potency [12] | Potency [13] | Potency [14] | Potency [15] | Potency [16] | Potency [17] | Potency [18]

CC/C(=C(/c1ccc(O)cc1)c1ccc(OCCN(C)C)cc1)c1ccccc1
active: Potency [1] 8.12 µM | Potency [2] 25.7 µM | Potency [3] 25.7 µM | Potency [4] 14.4 µM | Potency [5] 18.2 µM | Potency [6] 12.9 µM | Potency [8] 22.9 µM | Potency [10] 14.4 µM | Potency [11] 28.8 µM | Potency [12] 28.8 µM | Potency [13] 10.2 µM | Potency [14] 14.4 µM | Potency [15] 28.8 µM | Potency [18] 40.3 µM | Potency [19] 32 µM
inactive: Potency [7] | Potency [9] | Potency [16] | Potency [17]

COc1cc2ncnc(Nc3cccc(Cl)c3)c2cc1OC
inactive: max response [1] -0.219% | activity change [2] -0.939% [at 15.8 µM, hits give high values] | cytotoxicity increase [3] -17.7% [at 15.8 µM] | activity change, negative = cytotoxic [4] 8.78% [at 15.8 µM] | cytotoxicity [5] -17.9% [at 15.8 µM] | cytotoxicity increase [6] -19.3% [at 15.8 µM] | activity change, negative = cytotoxicity [7] -2.52% [at 15.8 µM] | cytotoxicity increase [8] 0.0774% [at 15.8 µM] | cytotoxicity [9] -14.6% [at 15.8 µM] | cytotoxicity increase [10] -17.4% [at 15.8 µM] | cytotoxicity increase [11] -7.13% [at 15.8 µM] | activity change, negative = cytotoxic [12] -11.4% [at 15.8 µM] | activity change, negative = cytotoxicity [13] -2.37% [at 15.8 µM] | activity change, negative = cytotoxicity [14] -3.64% [at 15.8 µM] | activity change [15] -3.26% [at 15.8 µM, hits give high values] | activity change, negative = cytotoxicity [16] -27.3% [at 15.8 µM] | cytotoxicity increase [20] -18% [at 15.8 µM] | activity change, negative = cytotoxicity [17] -7.05% [at 19 µM] | viability change, negative = cytotoxic [18] -6.19% [at 19 µM] | activity, negative = inhibition [19] 23.3% [at 19 µM]

Cc1c(Cl)c(=O)oc2cc(O)ccc12
inactive: Potency [2] | Potency [3] | Potency [4] | Potency [5] | Potency [6] | Potency [7] | Potency [8] | Potency [9] | Potency [10] | Potency [11] | Potency [12] | Potency [15] | Potency [16] | Potency [20]
active: Potency [1] 43.6 µM | Potency [13] 49 µM | Potency [14] 43.6 µM

Cn1c(=O)[nH]c2ncn(C)c2c1=O
inactive: max response [1] 3.46% | Potency [2] | Potency [3] | Potency [4] | Potency [5] | Potency [6] | Potency [7] | Potency [8] | Potency [9] | Potency [10] | Potency [11] | Potency [12] | Potency [13] | Potency [14] | Potency [15] | Potency [16] | Potency [20] | Potency [17] | Potency [18] | Potency [19]

Nc1ccc(Cl)c([N+](=O)[O-])c1
active: Potency [19] 24.3 µM
inactive: max response [1] -19.2% | Potency [2] | Potency [3] | Potency [4] | Potency [5] | Potency [6] | Potency [7] | Potency [8] | Potency [9] | Potency [10] | Potency [11] | Potency [12] | Potency [13] | Potency [14] | Potency [15] | Potency [16] | Potency [20] | Potency [17] | Potency [18]

CCc1cccc(C)c1N(C(=O)CS(=O)(=O)O)C(C)COC (stereo not drawn)
inactive: max response [1] -1.03% | Potency [2] | Potency [3] | Potency [4] | Potency [5] | Potency [6] | Potency [7] | Potency [8] | Potency [9] | Potency [10] | Potency [11] | Potency [12] | Potency [13] | Potency [14] | Potency [15] | Potency [16] | Potency [17] | Potency [18] | Potency [19]

C/C=C/C(=O)C1=C(C)C=CCC1(C)C
inactive: max response [1] 1.31% | Potency [2] | Potency [3] | Potency [4] | Potency [5] | Potency [6] | Potency [7] | Potency [8] | Potency [9] | Potency [10] | Potency [11] | Potency [12] | Potency [13] | Potency [14] | Potency [15] | Potency [16] | Potency [20] | Potency [17] | Potency [18] | Potency [19]

Nc1cc([N+](=O)[O-])ccc1Cl
inactive: max response [1] 0.705% | Potency [2] | Potency [3] | Potency [4] | Potency [5] | Potency [6] | Potency [7] | Potency [8] | Potency [9] | Potency [10] | Potency [11] | Potency [12] | Potency [13] | Potency [14] | Potency [15] | Potency [16] | Potency [20] | Potency [17] | Potency [18]

C=CC(C)(C)O
inactive: max response [1] 6.97% | Potency [2] | Potency [3] | Potency [4] | Potency [5] | Potency [6] | Potency [7] | Potency [8] | Potency [9] | Potency [10] | Potency [11] | Potency [12] | Potency [13] | Potency [14] | Potency [15] | Potency [16] | Potency [17] | Potency [18] | Potency [19]

CCOc1nc(F)cc2nc(S(=O)(=O)Nc3c(Cl)cccc3C(=O)OC)nn12
inactive: max response [1] 9.81% | Potency [2] | Potency [3] | Potency [4] | Potency [5] | Potency [6] | Potency [7] | Potency [8] | Potency [9] | Potency [10] | Potency [11] | Potency [12] | Potency [13] | Potency [14] | Potency [15] | Potency [16] | Potency [17] | Potency [18] | Potency [19]

Nc1cc([N+](=O)[O-])cc(Cl)c1O
inactive: max response [1] -6.05% | Potency [2] | Potency [3] | Potency [4] | Potency [5] | Potency [6] | Potency [7] | Potency [8] | Potency [9] | Potency [10] | Potency [11] | Potency [12] | Potency [13] | Potency [14] | Potency [15] | Potency [16] | Potency [17] | Potency [18]
